# Data: the supplement of paper PMC6089552
# The whole screen tested about 3,200 compounds, of which about 300 (9.4%) showed activity. This is one part of a sample in which actives are shown more often than they occur. A number with no mark means an inactive call.
# Tested on: A673/TR/shEF
# Test: cell viability (LOESS-normalised, relative to median of negative controls) (log2 ratio); higher = more viable cells (less compound effect), active = hit call of the paper (over 3 MAD below the median)
# Conditions: treatment time: 72 h
# In short: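 For three days, A673/TR/shEF Ewing sarcoma cells in 384-well plates (1,500 per well) were treated with library compounds at two or more concentrations or with DMSO controls, after doxycycline had been added or withheld 24 h beforehand to induce EWS-FLI1 shRNA knockdown. Viability was read by CellTiter-Glo luminescence on an Envision reader. The data were LOESS-corrected per plate, divided by the median of negative controls and log2-transformed.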
# [1] = 0.25 µM, library screen: screen1, EWS-FLI1 expression: high (no doxycycline)
# [2] = 0.25 µM, library screen: screen1, EWS-FLI1 expression: low (doxycycline-induced shRNA knockdown)
# [3] = 2.5 µM, library screen: screen1, EWS-FLI1 expression: high (no doxycycline)
# [4] = 2.5 µM, library screen: screen1, EWS-FLI1 expression: low (doxycycline-induced shRNA knockdown)
# [5] = 0.025 µM, library screen: screen2, EWS-FLI1 expression: high (no doxycycline)
# [6] = 0.025 µM, library screen: screen2, EWS-FLI1 expression: low (doxycycline-induced shRNA knockdown)
# [7] = 0.103 µM, library screen: screen3, EWS-FLI1 expression: high (no doxycycline)
# [8] = 0.103 µM, library screen: screen3, EWS-FLI1 expression: low (doxycycline-induced shRNA knockdown)
# [9] = 0.25 µM, library screen: screen2, EWS-FLI1 expression: high (no doxycycline)
# [10] = 0.25 µM, library screen: screen2, EWS-FLI1 expression: low (doxycycline-induced shRNA knockdown)
# [11] = 0.308 µM, library screen: screen3, EWS-FLI1 expression: high (no doxycycline)
# [12] = 0.308 µM, library screen: screen3, EWS-FLI1 expression: low (doxycycline-induced shRNA knockdown)
# [13] = 0.926 µM, library screen: screen3, EWS-FLI1 expression: high (no doxycycline)
# [14] = 0.926 µM, library screen: screen3, EWS-FLI1 expression: low (doxycycline-induced shRNA knockdown)
# [15] = 2.5 µM, library screen: screen2, EWS-FLI1 expression: high (no doxycycline)
# [16] = 2.5 µM, library screen: screen2, EWS-FLI1 expression: low (doxycycline-induced shRNA knockdown)
# [17] = 2.8 µM, library screen: screen3, EWS-FLI1 expression: high (no doxycycline)
# [18] = 2.8 µM, library screen: screen3, EWS-FLI1 expression: low (doxycycline-induced shRNA knockdown)
# [19] = 8.3 µM, library screen: screen3, EWS-FLI1 expression: high (no doxycycline)
# [20] = 8.3 µM, library screen: screen3, EWS-FLI1 expression: low (doxycycline-induced shRNA knockdown)
# [21] = 25 µM, library screen: screen2, EWS-FLI1 expression: high (no doxycycline)
# [22] = 25 µM, library screen: screen2, EWS-FLI1 expression: low (doxycycline-induced shRNA knockdown)
# [23] = 25 µM, library screen: screen3, EWS-FLI1 expression: high (no doxycycline)
# [24] = 25 µM, library screen: screen3, EWS-FLI1 expression: low (doxycycline-induced shRNA knockdown)
smiles,measurement,setting,value
C/C1=C\CC/C(C)=C/CC(C)(C)/C=C/C1,cell viability (log2),[1],0.0853
same,cell viability (log2),[2],0.0875
same,cell viability (log2),[3],0.112
same,cell viability (log2),[4],0.0862
Cc1ccc(C(C)C)cc2c(C)ccc1-2,cell viability (log2),[1],0.0556
same,cell viability (log2),[2],-0.0467
same,cell viability (log2),[3],0.0686
same,cell viability (log2),[4],0.0228
C=C1CCC2C(CC2(C)C)C(=C)CCC1=NO (centres undefined),cell viability (log2),[1],0.105
same,cell viability (log2),[2],0.00367
same,cell viability (log2),[3],0.133
same,cell viability (log2),[4],0.0769
CC(C)=CCc1c(O)cc(C)oc1=O,cell viability (log2),[1],0.0912
same,cell viability (log2),[2],-0.0147
same,cell viability (log2),[3],0.109
same,cell viability (log2),[4],-0.0401
O=c1[nH]cc(F)c(=O)[nH]1,cell viability (log2),[5],0.207
same,cell viability (log2),[6],0.0564
same,cell viability (log2),[7],0.0782
same,cell viability (log2),[8],0.0161
same,cell viability (log2),[1],0.0591
same,cell viability (log2),[2],-0.00519
same,cell viability (log2),[9],0.172
same,cell viability (log2),[10],0.0764
same,cell viability (log2),[11],0.113
same,cell viability (log2),[12],0.0726
same,cell viability (log2),[13],0.13
same,cell viability (log2),[14],0.0535
same,cell viability (log2),[3],0.0991
same,cell viability (log2),[4],0.0157
same,cell viability (log2),[15],0.104
same,cell viability (log2),[16],0.00707
same,cell viability (log2),[17],0.139
same,cell viability (log2),[18],0.018
same,cell viability (log2),[19],0.0774
same,cell viability (log2),[20],0.0748
same,cell viability (log2),[21],-0.375 (active)
same,cell viability (log2),[22],-0.051
same,cell viability (log2),[23],-0.0664
same,cell viability (log2),[24],-0.00616
CN1C[C@H](O)[C@@H](O)[C@H](O)[C@H]1CO,cell viability (log2),[9],-0.0352
same,cell viability (log2),[10],0.0677
same,cell viability (log2),[15],0.0611
same,cell viability (log2),[16],0.0287
CCC1(c2ccccc2)NC(=O)N(C)C1=O (centres undefined),cell viability (log2),[1],0.0606
same,cell viability (log2),[2],0.0208
same,cell viability (log2),[3],0.107
same,cell viability (log2),[4],0.103
O=C1NC(=O)C(c2ccccc2)(c2ccccc2)N1,cell viability (log2),[7],0.0587
same,cell viability (log2),[8],-0.0104
same,cell viability (log2),[1],0.0952
same,cell viability (log2),[2],0.161
same,cell viability (log2),[9],0.143
same,cell viability (log2),[10],0.0547
same,cell viability (log2),[11],0.0798
same,cell viability (log2),[12],0.0371
same,cell viability (log2),[13],0.05
same,cell viability (log2),[14],0.0456
same,cell viability (log2),[3],0.145
same,cell viability (log2),[4],0.128
same,cell viability (log2),[15],0.044
same,cell viability (log2),[16],0.0796
same,cell viability (log2),[17],0.0207
same,cell viability (log2),[18],0.0711
same,cell viability (log2),[19],-0.00351
same,cell viability (log2),[20],0.0628
same,cell viability (log2),[23],0.0771
same,cell viability (log2),[24],0.0956
CCC1(c2ccccc2)C(=O)NCNC1=O,cell viability (log2),[7],0.0813
same,cell viability (log2),[8],0.0528
same,cell viability (log2),[1],0.0645
same,cell viability (log2),[2],0.0903
same,cell viability (log2),[9],0.00606
same,cell viability (log2),[10],0.00378
same,cell viability (log2),[11],0.122
same,cell viability (log2),[12],0.128
same,cell viability (log2),[13],0.168
same,cell viability (log2),[14],0.0786
same,cell viability (log2),[3],0.179
same,cell viability (log2),[4],0.204
same,cell viability (log2),[15],-0.197 (active)
same,cell viability (log2),[16],-0.337 (active)
same,cell viability (log2),[17],0.146
same,cell viability (log2),[18],0.0526
same,cell viability (log2),[19],0.0966
same,cell viability (log2),[20],0.0601
same,cell viability (log2),[23],0.121
same,cell viability (log2),[24],0.121
N#Cc1c2c(c(NCCCO)n3c1nc1ccccc13)CCC2,cell viability (log2),[1],0.146
same,cell viability (log2),[2],0.012
same,cell viability (log2),[3],0.0888
same,cell viability (log2),[4],-0.0597
COc1cc(O)c2c(=O)cc(C)oc2c1CC=C(C)C,cell viability (log2),[1],0.113
same,cell viability (log2),[2],0.0803
same,cell viability (log2),[3],0.117
same,cell viability (log2),[4],0.16
COc1ccc(C(=O)c2ccc(O)cc2O)c(O)c1,cell viability (log2),[1],0.0224
same,cell viability (log2),[2],0.0701
same,cell viability (log2),[3],0.116
same,cell viability (log2),[4],0.108
COc1ccc(CN2CCN(Cc3cccc([N+](=O)[O-])c3)CC2)cc1OC,cell viability (log2),[1],0.0511
same,cell viability (log2),[2],0.032
same,cell viability (log2),[3],0.111
same,cell viability (log2),[4],0.138
COc1cc2c(cc1OC)-c1cc3ccc(OC)c(OC)c3c[n+]1CC2,cell viability (log2),[1],0.021
same,cell viability (log2),[2],0.0361
same,cell viability (log2),[3],-0.0191
same,cell viability (log2),[4],0.0646
COc1ccc2c(=O)c(-c3cc4c(cc3OC)OCO4)coc2c1,cell viability (log2),[1],0.0588
same,cell viability (log2),[2],-0.078
same,cell viability (log2),[3],0.0766
same,cell viability (log2),[4],0.0171
COc1ccc2cc3[n+](cc2c1OC)CCc1cc2c(cc1-3)OCO2,cell viability (log2),[5],0.0792
same,cell viability (log2),[6],0.0888
same,cell viability (log2),[1],0.0876
same,cell viability (log2),[2],0.0916
same,cell viability (log2),[9],0.139
same,cell viability (log2),[10],0.0365
same,cell viability (log2),[3],-0.0264
same,cell viability (log2),[4],0.141
same,cell viability (log2),[15],-0.318 (active)
same,cell viability (log2),[16],-0.00212
same,cell viability (log2),[21],-1.53 (active)
same,cell viability (log2),[22],-0.365 (active)
